The term inhibition denotes the drop in the measured response relative to a control, in per cent. By IC50 is commonly meant the concentration that gives 50% inhibition.

Among all 2,400 compounds or so, about 1,400 (58%) were called active. So high a share suggests a set chosen from earlier hits. The list shows a part of the results. Values without a mark were called inactive.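 How the source made its calls: active means inhibition of 30% or more at any tested dose; inconclusive means primary hits over the limit that were never retested; inactive means the rest.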

This test is described as follows: ADP Hunter readout inhibition without MgcRacGAP – biochemical, coupled enzyme counter-screen, artefact control for MgcRacGAP inhibitor project, dose response (AID 624351).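 Further: signal is the ADP detection kit reading of free GDP without any GAP enzyme.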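 On inhibition: 0% = median positive control wells and 100% = median negative control wells.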 The settings on record: fluorescence, no MgcRacGAP; series mostly up to 80 µM; inhibition: at the top concentration. In general terms: Counterscreens check selectivity or assay interference.
`c1ccc2c(c1)c1c(c3ccccc32)CN2CCCC2C1` (stereo not drawn): the “inhibition” value was -11.7% [at 10 µM].

Consider `CCC(CC)NCc1ccc2c(c1)c1ccccc1n2CC`, for which the “inhibition” value is 16%.

`O=C1CC(SC(=S)C2CCCC2=O)C(=O)N1` (stereo not drawn): the “inhibition” value is -4.72%.

Regarding `COc1ccccc1OCC#CCn1ccnc1`, the “inhibition” value was 17.3%.

As to `COc1cc(/C=C/C(=O)OCC(=O)NC2CCS(=O)(=O)C2)ccc1O` (stereo not drawn), the IC50 is 43.2 µM (active).

For the compound `O=C(CC(=O)Nc1ccc(Cl)c(Cl)c1)N/N=C/c1ccc(O)cc1`, the IC50 was 66.8 µM (active).

Regarding `COC(=O)c1ccc2c(c1)C(C)(C)C(/C=C/c1ccc(OC)c(OC)c1OC)=[N+]2C`, the “inhibition” value is -4.4%.

For the compound `CCS(=O)(=O)c1nn2c(N)c(/C=C3/C=CC(=O)C(OC)=C3)c(=O)nc2s1`, the IC50 is 39.6 µM (active).

As for `CC(=O)N1CCC(=NNC(=O)c2cc3ccccc3cc2O)CC1`, the “inhibition” value was 24.4%.

`CCOC(=O)CSC1=NC(=O)/C(=C\c2ccc(OC(C)=O)cc2)S1`: the “inhibition” value is 24.3%.

For the compound `CC[N+](CC)(CC)CCCCOc1ccc2c(c1)C(=O)c1cc(OCCCC[N+](CC)(CC)CC)ccc1-2`, the “inhibition” value was 8.56%.

Turning to `CCN(CC)c1ccc(NC(=O)c2ccc(Br)o2)cc1`, the IC50 was 29.2 µM (active).

On to `CN(C)c1ccc(C=c2c3ccccc3n3c2cc(-c2ccc(Cl)cc2)[n+]3C)cc1`, for which the “inhibition” value was 23.3%.

With `Cc1ccc(CN2CCN(Cc3ccco3)CC2)cc1`, the “inhibition” value was 24.4%.

Regarding `O=C1/C(=C/c2ccccc2[N+](=O)[O-])COc2ccccc21`, the “inhibition” value is 3.33%.

As for `COc1cc(-c2cc(-c3ccc(O)cc3)nc(N)c2C#N)ccc1O`, the IC50 was 51.6 µM (active).

On to `COc1ccc(C(=O)/C=C/c2ccc(O)cc2)cc1`, for which the IC50 was 42.2 µM (active).

On to `COc1cc(/C=N/NC(=O)C(=O)N2CCCC2)ccc1O`, for which the IC50 was 40.8 µM (active).

In the case of `Cc1nc(Nc2ccc(O)cc2)c2c3c(sc2n1)CCCC3`, the IC50 was 27.9 µM (active).

Consider `COc1cc(/C=N/Nc2ccc(C(=O)O)cc2)ccc1O`, for which the IC50 is 36.1 µM (active).

As for `COc1ccc(CN2CCC(N(CCc3ccccc3)Cc3ccccc3)CC2)c(OC)c1`, the “inhibition” value is 18.9%.

For `N/C(=N\N=C\c1ccc(O)cc1)c1nonc1N`, the IC50 is 31.1 µM (active).

Regarding `COc1ccc(NCc2nnc(SCC(=O)Nc3ccccc3OC)o2)cc1`, the “inhibition” value was 24.1%.

Turning to `COc1cc(OC)c(CN2CCCN(C)CC2)cc1Br`, the “inhibition” value was 21%.

Take `O=C(Cc1cccs1)N/N=C\c1ccc(O)cc1`: the IC50 was 42.6 µM (active).

For `COc1ccc(OCCOCCN2CCN(C)CC2)cc1`, the “inhibition” value was 25.9%.

For the compound `Oc1ccc(N2CCN(C(c3cccs3)c3nnnn3CCc3ccccc3)CC2)cc1` (stereo not drawn), the IC50 was 45.2 µM (active).

Turning to `CC(C(=O)N1CCCc2ccccc21)N1CCN(c2ccccn2)CC1` (stereo not drawn), the “inhibition” value was 21.2%.

For `CCOC(=O)C1CCCN(C2=NC(=O)/C(=C/c3ccc(O)c(OC)c3)S2)C1` (stereo not drawn), the IC50 was 22.8 µM (active).

With `O=[N+]([O-])c1cccc(S(=O)(=O)N/N=C/c2ccc(O)cc2)c1`, the IC50 is 45.2 µM (active).

Turning to `COc1cc(/C=N/NC(=O)CCNC(=O)c2ccccc2Cl)ccc1O`, the IC50 is 32.2 µM (active).

On to `Oc1ccc(-c2csc(Nc3ccccn3)n2)cc1`, for which the IC50 was 79.7 µM (active).

For the compound `CCOC(=O)c1ccc(S(=O)(=O)Nc2nc3cc(S(=O)(=O)NC4=NCCCCC4)ccc3s2)cc1`, the “inhibition” value is 2.82%.

In the case of `CCOc1ccccc1NC(=O)C(NCCN(C)C)c1ccccc1` (stereo not drawn), the “inhibition” value was 21.6%.

For `Cn1c(=O)c2[nH]c(=S)n(Cc3ccccc3)c2n(C)c1=O`, the IC50 is 18.4 µM (active).

As to `C=CCNCC(O)COc1ccc(C(C)=O)cc1OC` (stereo not drawn), the “inhibition” value was 13.1%.

For `Cc1ccc(CNc2ccc(N3CCOCC3)cc2)s1`, the IC50 is 11.7 µM (active).

In the case of `O=C(O)c1cccc(N2C(=O)/C(=C/c3ccc(SCc4ccc(Cl)cc4)o3)SC2=S)c1`, the “inhibition” value is 1.08%.

Turning to `Cc1ccc(-n2sc3ccccc3c2=O)cc1`, the “inhibition” value is 10.3%.

Turning to `Cc1ccc(C)n1/N=C1/NC(=O)CS1`, the “inhibition” value was -5.01% [at 10 µM].

`CCOC(=O)C1CCCN(C2=NC(=O)/C(=C/c3ccc(O)c(OCC)c3)S2)C1` (stereo not drawn): the IC50 is 29.8 µM (active).

As for `COc1cc(/C=C2\SC(=S)N(NC(=O)c3ccc(O)cc3)C2=O)ccc1O`, the IC50 was 79.5 µM (active).

Take `Cc1ccc(S(=O)(=O)N2CCCCC2)cc1NC(=O)CNCc1ccco1`: the “inhibition” value was 18.3%.

For the compound `COc1cc(C2NC(=O)C(C#N)=C(S)N2c2ccccc2)ccc1OC(C)C` (stereo not drawn), the “inhibition” value was 4.22%.

Take `CCOC(=O)C1CCN(Cc2cn[nH]c2-c2ccccc2)CC1`: the “inhibition” value was 16.9%.

Consider `CCOC(=O)N/N=C/c1ccc(N(CC)CC)cc1O`, for which the IC50 is 81.2 µM (active).

Turning to `COc1ccc(NC2CCCN(C(=O)c3cccc(N4CCNC4=O)c3)C2)cc1` (stereo not drawn), the IC50 is 81.2 µM (active).

Regarding `Nc1sc(-c2ccccc2)c(Cc2ccccc2)c1C(=O)O`, the IC50 is 70.5 µM (active).

`C=CCn1c(SCC(=O)c2ccc(O)c(O)c2)nnc1-c1cccc(OC)c1`: the IC50 is 68 µM (active).

Regarding `Cc1cccn2c(CNC3CCCc4ccccc43)c(C(=O)N3CCCCC3)nc12` (stereo not drawn), the “inhibition” value is -1.5%.

`COc1cc(/C=N/NC(=O)CCC(=O)Nc2ccc(F)cc2)ccc1O`: the IC50 is 36.4 µM (active).

As to `C=CCSC1=NC(=O)/C(=C/c2cccs2)S1`, the “inhibition” value was 6.43%.

As to `c1nc(SSc2ncnc3nc[nH]c23)c2[nH]cnc2n1`, the “inhibition” value was -4.3%.

These data come from PubChem BioAssay AID624351 (Southern Research Specialized Biocontainment Screening …, 2012).
